# Measured values taken from PubChem BioAssay AID1851 (National Center for Advancing Translational Sciences (NCATS), 2009).
# In all, about 16,000 compounds went through this assay and about 4,000 (25%) were called active. Not shown: some 26% with an inconclusive outcome. These entries were drawn from the full list. Values without a mark were called inactive. Calls follow the shape of the dose curve; as a rule, active = well fitted curve in the direction sought with a large enough effect; inconclusive = small, poorly fitted or top-dose-only effect, or effect the other way; inactive = no such curve, though single readings can be large or run the other way.
# Biological target: Cytochrome P450 2C9 (Homo sapiens) (UniProt P11712)
# Sequence (P11712 whole entry, looked up): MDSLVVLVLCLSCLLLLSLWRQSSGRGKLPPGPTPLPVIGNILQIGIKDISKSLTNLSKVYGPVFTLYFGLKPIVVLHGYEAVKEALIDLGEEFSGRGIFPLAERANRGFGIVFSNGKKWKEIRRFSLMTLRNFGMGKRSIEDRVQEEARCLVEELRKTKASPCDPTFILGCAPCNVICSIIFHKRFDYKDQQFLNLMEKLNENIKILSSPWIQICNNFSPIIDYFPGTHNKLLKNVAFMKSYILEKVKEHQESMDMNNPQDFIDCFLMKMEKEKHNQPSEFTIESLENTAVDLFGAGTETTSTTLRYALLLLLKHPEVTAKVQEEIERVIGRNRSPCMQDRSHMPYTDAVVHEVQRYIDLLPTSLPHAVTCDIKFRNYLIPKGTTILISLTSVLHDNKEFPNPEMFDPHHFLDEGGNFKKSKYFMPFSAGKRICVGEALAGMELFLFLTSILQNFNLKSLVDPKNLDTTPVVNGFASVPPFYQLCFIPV
# Test: Cytochrome panel assay with activity outcomes
# Settings: recombinant CYP, pro-luciferin dealkylation, luminescence, p450-cyp2c9; series mostly up to 57.1 µM; activity, negative = inhibition: at the top concentration
# % is scaled to controls: 0 for no effect and ±100 for the full control effect.
Structure (SMILES),"activity, negative = inhibition",AC50
CO[C@@H]1COC(=O)C/C=C\[C@@H](C)[C@H](OC)COC(=O)[C@H](COCc2ccccc2)NC(=O)C/C=C\[C@H]1C,3.17% [at 11.4 µM],–
CC[C@](N)(C(=O)O)C(C)C,1.15% [at 11.4 µM],–
Cc1cccc(Cn2ncc(Cl)c(Cl)c2=O)c1,-21.4%,–
C[C@@H]1NC(=O)C/C=C\[C@@H](C)[C@@H]2C=C[C@H](O)[C@@H](COC(=O)[C@H](C)NC(=O)C/C=C\[C@@H](C)[C@@H]3C=C[C@H](O)[C@@H](COC1=O)O3)O2,5.32% [at 11.4 µM],–
O=c1c(-c2ccc(F)cc2)nc2cnc(N3CCNCC3)nc2n1C1CC1,–,1 µM (active)
CN1CCN(c2nc(-c3ccoc3)nc3ccccc23)CC1,6.78% [at 2.29 µM],–
Cc1cc(Cl)ccc1OCC(=O)NCc1ccncc1,–,0.794 µM (active)
Cc1cc(C(=O)Nc2c(C)n(C)n(-c3ccccc3)c2=O)c2ccccc2n1,-1.95%,–
COc1ccc(C(OCCN2CCC[C@@H](C(=O)O)C2)(c2ccc(OC)cc2)c2ccc(OC)cc2)cc1,14.7%,–
Oc1c(CN2CCN(c3ccccc3)CC2)cc(Br)c2cccnc12,7.75% [at 11.4 µM],–
O[C@@H]1[C@@H](OCc2ccccc2)OC[C@H](O)[C@@H]1O,0.912% [at 11.4 µM],–
Cc1ccc2c(c1)N[C@H](c1ccc(C(=O)O)cc1)c1cccn1-2,-25.1% [at 11.4 µM],–
Cc1noc(C)c1-c1nccc(N2CCN(C)CC2)n1,14.4% [at 2.29 µM],–
O=C(O)[C@@H](O)[C@@H](O)[C@@H](O)[C@@H](O)C(=O)O (tested in a mixture with another compound),-19.4% [at 25.6 µM],–
NC(=S)c1ccc[n+]([C@@H]2O[C@@H](COP(=O)([O-])OP(=O)(O)OC[C@@H]3O[C@@H](n4cnc5c(N)ncnc54)[C@@H](OP(=O)(O)O)[C@H]3O)[C@@H](O)[C@H]2O)c1,-19.2%,–
COc1ccc(O[C@H]2C=C[C@@H](c3ccccc3)O[C@H]2COC(=O)CC/C(C)=N/O[C@@H]2O[C@H](COC(C)=O)[C@H](OC(C)=O)[C@H](OC(C)=O)[C@H]2OC(C)=O)cc1,-25.6% [at 11.4 µM],–
OCCCN=C1CCCCC1,-11% [at 11.4 µM],–
COc1ncc2nc(-c3ccc(F)cc3)c(=O)n(Cc3ccc(F)cc3)c2n1,-4.72%,–
COc1cccc(Nc2ncc3nc(-c4cc(F)cc(F)c4)c(=O)n(CCC#N)c3n2)c1,3.68%,–
C/C(=N\OC(=O)NC1CCCCC1)c1sc(-c2ccccc2)nc1C,–,11.2 µM (active)
CCOc1ccc2nc(C)cc(Nc3ccc4c(c3)OCCO4)c2c1,13.7%,–
COc1cccc(-c2cc3nc(-c4ccccc4)cc(N4CCC5(CC4)OCCO5)n3n2)c1,–,2.82 µM (active)
Cc1ccc(/C=N\NC(=O)c2cc(OCC(F)(F)F)ccc2OCC(F)(F)F)cc1,-1.33%,–
COc1ccc(-n2c(=O)cnc3cnc(Oc4ccccc4)nc32)cc1,-20%,–

Structure (SMILES),"activity, negative = inhibition",AC50
Oc1cc2c(cc1O)[C@H](c1ccccc1)CNCC2,-1.38%,–
COC(=O)[C@@H]1[C@@H]2C[C@H]3c4[nH]c5cc(OC)ccc5c4CCN3C[C@@H]2C[C@H](OC(=O)c2cc(OC)c(OC)c(OC)c2)[C@H]1OC,-7.98% [at 25.6 µM],–
COc1ccccc1-c1ccc2ncnc(N(C)C)c2c1,-21.1% [at 2.29 µM],–
CCOc1cc(/C=N/n2cnnc2)c(Br)cc1O,–,10 µM (active)
CC(=O)N1CCC2(CC1)CN(c1ccccn1)C2,5.68%,–
C[C@@]1(C(NC(=O)Cc2ccc(C(F)(F)F)cc2)c2ccc(-c3ccccc3)cc2)C[C@H]1C1CCCCC1 (stereo partly drawn),13.5%,–
Cn1c(=O)c2c(nc(N/N=C\c3ccccc3C(=O)O)n2C)n(C)c1=O,7.56% [at 11.4 µM],–
CC(=O)OC[C@H]1O[C@@H](O/N=C(\C)CCC(=O)OC[C@@H]2O[C@H](C#Cc3ccccc3)C=C[C@@H]2Oc2ccc(C)cc2)[C@H](OC(C)=O)[C@@H](OC(C)=O)[C@H]1OC(C)=O,-6.45% [at 11.4 µM],–
CN(C)c1ncc2nc(-c3cccs3)c(=O)n(CCc3ccccc3)c2n1,-18.9%,–
O=C(NNS(=O)(=O)c1cc(Cl)cc(Cl)c1)c1sccc1-n1cccc1,–,0.126 µM (active)
O=C(O)Cc1cccnc1,12.8% [at 11.4 µM],–
COc1ccc(C(=O)NC(C)c2cc(OC)c(OC)cc2Br)cc1 (stereo not drawn),–,12.6 µM (active)
CN(C)CCCn1c2c3ccccc3ccc2c2oc(=O)c3ccccc3c21,-5.42% [at 11.4 µM],–
O=C(O)[C@@H](O)c1ccc(F)cc1,-3.58% [at 11.4 µM],–
Cc1cc(C)c(C#N)c(OCC(=O)c2ccc(Br)cc2)n1,–,10 µM (active)
CC(=O)N1CCC2(CCCN(c3ccccc3)C2)CC1,-26%,–
O=C(Nc1cccc(NC(=O)c2ccc(-c3cccc(Br)c3)o2)c1)c1ccco1,–,5.01 µM (active)
COCCN1CN=C(Nc2nc3ccccc3s2)NC1,-22.2%,–
CC(C)CN1CCCC2(CCN(C(=O)c3csnn3)CC2)C1,-12.6%,–
CC(/C=N/n1c(-c2cccnc2)n[nH]c1=S)=C\c1ccccc1,–,10 µM (active)
N#Cc1cccc(NC(=O)N2CC3(CCN(C(=O)c4cnccn4)CC3)C2)c1,6.68%,–
C#CC[N+](CC)(CC)CC#Cc1cccc(Cl)c1,3.76%,–
Cc1cc(=O)[nH]c(-n2[nH]c3c(c2=O)CCCC3)n1,-22.4%,–
CC(C)CO/N=C1/C[C@@H](O)[C@@H](O)[C@@H]2[C@@H]3C(=O)N(Cc4ccc5c(c4)OCO5)C(=O)[C@H]3CC[C@@H]12,-17.6% [at 11.4 µM],–

Structure (SMILES),"activity, negative = inhibition",AC50
COc1ccc(CSc2nnnn2C)cc1[N+](=O)[O-],-23.5%,–
Cc1cnc(CNc2ccnc(-c3ccccc3C(F)(F)F)n2)cn1,8.33% [at 2.29 µM],–
OCCNc1ncnc2nc[nH]c12,-11.4% [at 11.4 µM],–
O=C(COc1ccc2ccccc2c1)NNC(=O)Cc1cccc2ccccc12,4.04%,–
COCCn1c(=O)c(C)nc2cnc(Oc3cccc(Cl)c3)nc21,–,12.6 µM (active)
CCOC(=O)c1c(NC(=O)CSc2nnc(C)s2)sc2c1CCCCC2,–,11.2 µM (active)
COc1cc(Br)c(C(C)NC(=O)c2cccc(Br)c2)cc1OC (stereo not drawn),–,2.82 µM (active)
N#Cc1cccc(NC(=O)N2CC[C@@]3(CCCNC3)C2)c1,-22.5%,–
CCn1c(CCCc2nc3c([nH]2)c(=O)n(C)c(=O)n3C)nc2c1c(=O)n(C)c(=O)n2C,6.37% [at 11.4 µM],–
CC(C)C[C@H](NC(=O)[C@@H]1O[C@H]1C(=O)O)C(=O)NCCCCN=C(N)N,21.6%,–
Cc1ccc2nc(NC(=O)CSCC(=O)OCC(=O)c3ccc(Br)cc3)sc2c1,–,14.1 µM (active)
CC(C)=CCC/C(C)=C/CO/N=C1/[C@H]2O[C@@H]2[C@@H](O)[C@H]2[C@H]1CCn1c(=O)n(-c3ccccc3)c(=O)n12,6.87% [at 11.4 µM],–
C(=N\n1cnnc1)/c1cccn1-c1ccccc1,–,5.01 µM (active)
OCCCNc1ncnc2[nH]ncc12,-4.6% [at 11.4 µM],–
NC(=S)Nc1ccc(Oc2ccc(NC(N)=S)cc2)cc1,–,7.08 µM (active)
O=C1C=C(NCCc2cc(Br)c(O)c(Br)c2)C(=O)c2ncccc21,–,1.58 µM (active)
Cc1sc2ncn(CC(=O)NCCCC(=O)N3CCN(c4ncccn4)CC3)c(=O)c2c1C,–,11.2 µM (active)
Cc1c(CCO)c(=O)n(-c2ccccc2)n1S(=O)(=O)c1c(Cl)cc(Cl)cc1Cl,–,5.01 µM (active)
CCCCCC1=C2CNC(CC(C)C)(C(=O)OC)C=C2C(C)C1=O (stereo not drawn),–,3.16 µM (active)
c1ccc(C2OCC3(CO2)COC(c2ccccc2)OC3)cc1 (stereo not drawn),-37.5%,–
C#CCCCO/N=C1/C[C@@H](O)[C@@H](O)[C@@H]2[C@@H]3C(=O)N(Cc4ccccc4)C(=O)[C@H]3CC[C@H]12,-13.5% [at 11.4 µM],–
CC(C)CC(c1nnnn1C(C)C)N1CCN(c2ccccc2)CC1 (stereo not drawn),–,2 µM (active)
O=C(Cc1cccs1)N/N=C/C(Br)=C/c1ccccc1,–,2.82 µM (active)
CN1C(=O)C[C@H](c2ccccc2)C1=O,-24.7% [at 25.6 µM],–

Structure (SMILES),"activity, negative = inhibition",AC50
O=S(=O)(NCc1cc(-c2ccccc2)no1)c1ccc(Cl)cc1,-25.6%,–
O=C(O)CNc1ccc(C(=O)O)cc1,3.72% [at 11.4 µM],–
CCCNC(=O)Cn1cnc2sc(C(=O)Nc3ccc4c(c3)OCO4)c(C)c2c1=O,–,1.12 µM (active)
COc1ccc(NC(=O)c2ccc(COc3ccccc3)o2)cc1,–,0.251 µM (active)
CCOC(=O)Oc1c(OC)cc(C(=O)O[C@H]2C[C@H]3CN4CCc5c([nH]c6cc(OC)ccc56)[C@@H]4C[C@H]3[C@@H](C(=O)OC)[C@@H]2OC)cc1OC,-2.83% [at 25.6 µM],–
O=C(CCN1C(=O)c2ccccc2C1=O)NC(=S)Nc1cccc(Cl)c1,–,10 µM (active)
Cc1cccc(C)c1NC(=O)COc1cccc(/C=N/NC(=O)C(=O)NCc2ccccc2)c1,-7.69%,–
CCOC(=O)N/N=C1/C[C@@H](O)[C@@H](O)[C@@H]2[C@@H]3C(=O)N(Cc4ccc5c(c4)OCO5)C(=O)[C@H]3CC[C@H]12,-5.83% [at 11.4 µM],–
COC(=O)C1=C(C)N=C2SC(C)C(=O)N2C1/C=C/c1ccccc1 (stereo not drawn),–,4.47 µM (active)
Cc1ccc(C(=O)NNC(=O)CSc2nnc(-c3ccncc3)n2-c2ccc(C)cc2)cc1,–,5.01 µM (active)
O=C(O)c1nnsc1-c1csnn1,-13.9% [at 11.4 µM],–
O=C(O)c1ccccc1C(=O)NNc1ccc(Cl)cc1,-11.7%,–
C[C@@H]1CC[C@H]2C(=O)N3[C@@H](CC[C@@H](C)[C@@H]3c3ccc(Br)cc3)C(=O)N2[C@@H]1c1ccc(Br)cc1,–,3.98 µM (active)
CCCOc1ccccc1C1CC(=O)NC(C)=C1C(=O)OCC(C)C (stereo not drawn),–,1.12 µM (active)
CC(C)(C)C(=O)N1CCN(c2ccc([N+](=O)[O-])c(NCC3CCCO3)c2)CC1 (stereo not drawn),–,12.6 µM (active)
Cc1cc(=O)[nH]c(-n2[nH]c(C)cc2=O)n1,-7.66%,–
O=C1CC(NCCC2=CCCCC2)C(=O)N1c1cccc(Cl)c1Cl (stereo not drawn),–,14.1 µM (active)
O=C(CSc1ccccn1)Nc1nc2ccc(Br)cc2s1,–,7.08 µM (active)
CC(=O)N[C@@H](c1ccccc1)[C@]1(C)C[C@H]1[C@@H](C)C(=O)Nc1ccc2ccccc2c1,–,6.31 µM (active)
COC(=O)c1sccc1NC(=O)CSc1ccccc1NS(=O)(=O)c1ccc(Cl)cc1,–,1.78 µM (active)
Cc1cc(C)c(C#N)c(Oc2ccc(F)cc2)n1,-7.25%,–
